In the library only some 7.5% were active in any assay of this set; here they are far more common.
FLuc modulator: inhibits or activates purified firefly luciferase, miR-21 counter-screen; purified FLuc, Km substrates, luminescence inhibition; Potency, µM (highest dose often 57.5 µM), most hits filed as inhibitors; 360,000 compounds, 6.9% hits; AID 588342; also: nearly all actives have a fitted effect of over 55% in size
Target sequence (P08659 whole entry, looked up): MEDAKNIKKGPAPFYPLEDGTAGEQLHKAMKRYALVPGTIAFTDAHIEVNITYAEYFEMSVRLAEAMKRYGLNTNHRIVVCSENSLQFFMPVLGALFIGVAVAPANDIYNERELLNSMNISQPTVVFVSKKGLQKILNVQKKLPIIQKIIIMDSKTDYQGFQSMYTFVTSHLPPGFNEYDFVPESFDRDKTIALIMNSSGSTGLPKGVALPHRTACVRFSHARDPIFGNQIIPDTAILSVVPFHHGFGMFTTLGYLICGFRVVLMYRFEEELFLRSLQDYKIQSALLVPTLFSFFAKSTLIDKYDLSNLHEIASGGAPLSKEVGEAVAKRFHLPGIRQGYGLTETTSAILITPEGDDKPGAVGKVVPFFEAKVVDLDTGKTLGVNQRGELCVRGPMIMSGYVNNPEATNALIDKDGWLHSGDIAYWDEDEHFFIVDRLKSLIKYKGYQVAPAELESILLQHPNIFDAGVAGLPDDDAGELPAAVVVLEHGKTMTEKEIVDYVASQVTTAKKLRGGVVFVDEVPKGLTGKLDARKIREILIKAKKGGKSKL
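Purified P. pyralis luciferase (10nM final) with 10uM D-luciferin and 10uM ATP (Km levels) in 50mM Tris acetate pH 7.5, 10mM Mg acetate, 0.01% Tween-20, 0.05% BSA; qHTS 6-point titration, ~60 µM downward; luminescence read.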
ELG1 genotox: induces genotoxicity in HEK293T cells with luciferase-tagged ELG1; HEK293T ELG1-luciferase reporter, luminescence, 16 h; Potency, µM (series often up to 46 µM), actives largely listed as activators; 330,000 compounds, 1.3% hits; AID 504466; also: nearly all actives have a fitted effect of over 60% in size
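Cells (2,000/well) expressing the ELG1-luciferase fusion are dosed by pin tool and kept 16 hr at 37 °C, 5% CO2. Signal comes from ONE-Glo luciferase reagent after 30 min at room temperature.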
NPC1 prom act: NPC1 promoter activation; Huh7 NPC1 promoter luciferase reporter, 24 h; AID 485313; Potency, µM (highest dose often 9.22 µM), hits mostly activators; 320,000 compounds, 2.4% hits; also: nearly all actives have a fitted effect of over 60% in size
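In 1536-well qHTS, Huh7 cells harboring an NPC1 promoter–luciferase construct received compound for 24 h; activation was quantified by luminescence following luciferase reagent addition.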
Rab9 prom act: Rab9 promoter activation | Huh7 Rab9 promoter-luciferase reporter, luminescence, 24 h | Potency, µM (doses to about 9.22 µM), most hits filed as activators | 320,000 compounds, 2.8% hits; also: nearly all actives have a fitted effect of over 60% in size
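Luciferase signal after 10 min detection reagent at ambient indicates Rab9 promoter upregulation; stably transfected Huh7 cells were treated 24 h with compound in DMSO at 37 °C, 5% CO2.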
SMN2 splice up: SMN2 splice variant enhancement | Potency, µM (titrated, usually from 46.1 µM), usual class: activators | HEK293 SMN2-luciferase splicing reporter, luminescence, 30-36 h | AID 1458 | 210,000 compounds, 2.8% hits; also: nearly all actives have a fitted effect of over 55% in size
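qHTS luciferase splicing reporter: luminescence rises when SMN2 exon 7 is included in transfected HEK293 cells. Compound exposure lasted 30-36 h at 37C, with 4.5 mM final sodium butyrate as control, followed by a ONE-Glo read.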
Luc counter: blocks Kinase-Glo luciferase, a counter-screen artifact. Q27757. Kinase-Glo luciferase, ATP luminescence, 8 min. Potency, µM (doses to about 38.3 µM), hits mostly inhibitors. 200,000 compounds, 0.28% hits; also: nearly all actives have a fitted effect of over 60% in size
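Substrate mix (final 50 mM imidazole pH 7.2, 50 mM KCl, 7 mM MgCl2, 10 uM ATP, 0.01% Tween 20, 0.05% BSA) plus pin-tool compound, then Kinase-Glo detection mix; 8 min ambient, luminescence read.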
A number is an active result; n = inactive; u = inconclusive; x = no result shown. Calls follow the shape of the dose curve; as a rule, active = well fitted curve in the direction sought with a large enough effect; inconclusive = small, poorly fitted or top-dose-only effect, or another doubt; inactive = no such curve, though single readings can be large; an effect the other way counts as inactive or inconclusive.

SMILES	FLuc modulator	ELG1 genotox	NPC1 prom act	Rab9 prom act	SMN2 splice up	Luc counter
Cc1ccc(-c2nn(-c3ccccc3)cc2/C=N/NC(=O)c2ccncc2)o1	12µM	u	n	n	14.1µM	n
[O-]/[N+](=C/c1ccc(F)cc1)c1ccccc1	u	n	n	n	n	n
O=C(NNc1ccccc1)/C(=C\c1cccnc1)NC(=O)c1ccccc1	n	n	n	n	x	x
COc1cc(OC)cc(OC(=O)c2ccc3c(=O)n4c(nc3c2)CCC4)c1	15.1µM	n	n	n	x	x
O=C(O)C(=O)Nc1nc(-c2ccc3c(c2)OCCO3)cs1	9.53µM	n	n	n	x	x
O=C(NCCO)Nc1ccc2nsnc2c1	n	n	n	n	n	n
COc1ccc(NC(=O)c2ocnc2C)cc1OC	n	n	n	n	n	n
COc1ccc(CCCc2nc3ccccc3[nH]2)cc1	u	n	n	n	x	x
Cc1ccc(C)c(NC(=O)CSc2c3c(nc4ccc(Cl)cc24)CCCC3)c1	n	x	x	x	n	x
CC(=O)Oc1ccc(NC(=O)CSc2ccccc2)cc1	u	14.6µM	n	n	u	n
O=C(CSc1ncc(-c2ccccc2)[nH]1)Nc1ccc(Cl)cc1	u	x	x	x	n	x
Cc1cc(NC(=O)c2ccccc2F)on1	u	u	n	n	u	n
O=C(OCc1nc2ccccc2s1)c1cc2ccccc2oc1=O	19µM	u	n	n	n	n
CCN(CC)C(=O)c1ccccc1NC(=O)c1cccc(S(=O)(=O)N2CCC(C)CC2)c1	n	x	x	x	x	x
Cc1c(CC(=O)N2CCC(C(=O)O)CC2)c(=O)oc2cc3c(cc12)CCC1(CCCCC1)O3	12µM	n	n	n	x	x
Cc1cccc(Cn2c(=O)n(CCc3ccccc3)c(=O)c3c(C)c(C)sc32)c1	n	x	x	x	n	x
Cc1csc(NC(=O)c2cn3ccccc3n2)n1	2.1µM	0.73µM	u	u	0.63µM	10µM
CCSc1nnc(NC(=O)c2ccco2)s1	u	u	n	u	11µM	n
O=C(NCc1ccco1)c1cnc2sccn2c1=O	n	n	n	n	n	n
CNC(=S)NNC(=O)c1cc(-c2cccnc2)nc2ccccc12	n	n	n	n	x	x
CCNC(=O)c1ccc2nc(Cc3ccccc3)oc2c1	n	x	x	x	x	x
Cc1ccc(NS(=O)(=O)c2ccc(-c3cc(C)no3)cc2)c(C)c1	n	x	x	x	x	x
Cc1c(Cl)ccc2sc(N3CCN(C(=O)C4CC4)CC3)nc12	n	x	x	x	x	x
N/C(=N\OC(=O)c1ccccc1Cl)c1ccccc1	0.379µM	u	3.16µM	3.16µM	11.2µM	u
CCCNC(=O)Cn1nc(-c2ccc(C)c(C)c2)c2cnc3ccc(OC)cc3c21	n	x	x	x	x	x
SMILES	FLuc modulator	ELG1 genotox	NPC1 prom act	Rab9 prom act	SMN2 splice up	Luc counter
Cc1ccn2cc(-c3ccc(Br)cc3)nc2c1	0.15µM	u	2.8µM	0.56µM	x	x
CCOC(=O)c1sc2nc3c(cc2c1N)COC(C(C)C)C3 (stereo unspecified)	0.12µM	0.13µM	0.794µM	u	n	n
COc1ccc2nc(NC(=O)CSc3nnnn3C)sc2c1	u	n	2.8µM	3.2µM	x	n
CCc1ccc(NC(=O)c2sc3ncnc(N(C)C4CCCCC4)c3c2C)cc1	n	x	x	x	x	x
O=c1[nH]c(C2CC2)nc2sc3c(c12)CCCC3	n	n	n	n	n	n
N#C/C(=C\c1ccccc1O)C(=O)Nc1ccccn1	4.78µM	n	n	n	x	x
O=C(NC1CCCCCC1)c1ccc(N2CCCC2=O)cc1	13µM	9.2µM	4µM	3.2µM	13µM	n
Cc1oc2ccc(O)c(CN3CCCC3)c2c1C(=O)Nc1ccc(C(C)C)cc1	n	x	x	x	n	x
O=c1nc(Nc2ccccc2)oc2ccccc12	16.9µM	u	2.82µM	u	x	x
COC(=O)c1ccc(-c2nc3ccccc3[nH]2)cc1	1.69µM	u	0.708µM	0.501µM	8.91µM	u
CC(=O)NS(=O)(=O)c1ccc(NC(=O)c2cc(-c3ccc(C)c(C)c3)nc3ccccc23)cc1	1.35µM	n	n	n	n	n
Cc1ccc(OCC(=O)Nc2ccccc2[N+](=O)[O-])c(Br)c1	2.39µM	u	3.16µM	2.82µM	17.8µM	n
CC(NC(=O)COC(=O)COc1cccc2c1OC(C)(C)C2)c1ccccc1 (stereo unspecified)	n	n	n	n	x	x
